Measured values: the supplement of paper PMC9844399
Structures can show the parent of a compound that is named as a salt.
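Also: Hoechst-stained nuclei counted by automated confocal imaging of four fields per well in 384-well plates, with the robust Z-score based on the per-plate DMSO median and robust SD.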

Each compound was assayed on HeLa (assay: nuclear count per well, robust Z-score vs DMSO; higher = more cells (less toxicity)). Conditions: 10 µM; 6 h.
In the case of `NCCCC[C@H](N[C@@H](CCc1ccccc1)C(=O)O)C(=O)N1CCC[C@H]1C(=O)O` [Lisinopril Dihydrate], the “nuclear count per well” value is reported as 0.697.
With `Cn1cnc2c(F)c(Nc3ccc(Br)cc3Cl)c(C(=O)NOCCO)cc21` [Selumetinib (AZD6244)] the “nuclear count per well” value was -1.68.
In the case of `CN(C)CCN(Cc1cccs1)c1ccccn1`, the “nuclear count per well” value is reported as 1.2.
`COC(=O)CCc1ccc(OCC(O)CNC(C)C)cc1` (centres undefined) [Esmolol] was tested, and the “nuclear count per well” value was 0.277.
For `Cc1onc(-c2ccccc2)c1C(=O)N[C@@H]1C(=O)N2[C@@H]1SC(C)(C)[C@@H]2C(=O)O` [Oxacillin sodium salt monohydrate], the “nuclear count per well” value was 0.042.
With `C1CCC(C(CC2CCCCN2)C2CCCCC2)CC1` (centres undefined) [Perhexiline maleate salt] the “nuclear count per well” value was -0.947.
With `CCCC(=O)Nc1ncnc2c1ncn2[C@@H]1O[C@@H]2COP(=O)(O)O[C@H]2[C@H]1OC(=O)CCC` [Dibutyrylcyclic AMP] the “nuclear count per well” value was -0.946.
For `CCCCC(C)(O)C/C=C/[C@H]1[C@H](O)CC(=O)[C@@H]1CCCCCCC(=O)OC` (mixture of isomers) [Misoprostol], the “nuclear count per well” value was 0.593.
`c1ccc2c(-c3ccncc3)c[nH]c2c1` [Rockout] was tested, and the “nuclear count per well” value was 1.18.
With `O=Cc1c2[nH]c3ccccc3c2cc2[nH]c3ccccc3c12` [6-Formylindolo [3,2-B] carbazole] the “nuclear count per well” value was -0.343.
For `CCOc1ccccc1OCCN[C@H](C)Cc1ccc(OC)c(S(N)(=O)=O)c1`, the “nuclear count per well” value was 0.0182.
For `O=C(O)[C@H]1/C(=C/CO)O[C@@H]2CC(=O)N21` [Clavulanate Potassium], the “nuclear count per well” value was 1.69.
In the case of `CC(=O)[C@H]1CC[C@H]2[C@@H]3CCC4=CC(=O)CC[C@]4(C)[C@H]3CC[C@]12C` [Progesterone], the “nuclear count per well” value is reported as 0.401.
For `CCCCC[C@H](O)/C=C/[C@H]1C(=O)C=C[C@@H]1C/C=C\CCCC(=O)O` [Prostaglandin J2], the “nuclear count per well” value was 0.0931.
In the case of `C[C@H](Cn1cnc2c(N)ncnc21)OCP(=O)(O)O` [Tenofovir], the “nuclear count per well” value is reported as 0.802.
`O=C1CN(/N=C/c2ccc(-c3ccc([N+](=O)[O-])cc3)o2)C(=O)N1` [Dantrolene] was tested, and the “nuclear count per well” value was 1.07.
`CCCCCC(O)C=CC1C(O)CC(O)C1CCCCCCC(=O)O` (centres undefined) [Prostaglandin  F1a] was tested, and the “nuclear count per well” value was -0.0151.
In the case of `CC1(C)CCC2=C(O1)c1ccccc1C(=O)C2=O` [Beta-lapachone], the “nuclear count per well” value is reported as -8.58.
In the case of `CC[N+](C)(CC)CCC[n+]1c(-c2ccccc2)c2cc(N)ccc2c2ccc(N)cc21` [Propidium iodide], the “nuclear count per well” value is reported as 1.8.
In the case of `CCN(CC)CCCC(C)Nc1ccnc2cc(Cl)ccc12` (centres undefined) [Chloroquine Diphosphate], the “nuclear count per well” value is reported as 0.538.
In the case of `CC(C)C[C@H](NC(=O)[C@@H](Cc1c[nH]c2ccccc12)NC(=O)[C@H](Cc1ccc(O)cc1)NC(=O)[C@H](CO)NC(=O)[C@H](Cc1c[nH]c2ccccc12)NC(=O)[C@H](Cc1cnc[nH]1)NC(=O)[C@@H]1CCC(=O)N1)C(=O)N[C@@H](CCCN=C(N)N)C(=O)N1CCC[C@H]1C(=O)NCC(N)=O` [Triptorelin Acetate], the “nuclear count per well” value is reported as 0.525.
In the case of `NNCCc1ccccc1` [Phenelzine Sulfate], the “nuclear count per well” value is reported as 0.336.
In the case of `COc1cc2ncc(-c3ccccc3)nc2cc1OC`, the “nuclear count per well” value is reported as -1.09.
In the case of `Cc1occc(=O)c1O` [Maltol], the “nuclear count per well” value is reported as 0.616.
In the case of `CCCCCCCCCCCC=CC(C)(C)C=CCCCC(=O)O` [7,7-Dimethyleicosadienoic acid], the “nuclear count per well” value is reported as 0.928.
`CC(C)NC[C@H](O)COc1cccc2ccccc12` [(S)-(-)-propranolol HCl] was tested, and the “nuclear count per well” value was 0.409.
In the case of `C[C@@H]1C/C=C/C=C/C=C/C=C/[C@H](O[C@@H]2O[C@H](C)[C@@H](O)[C@H](N)[C@@H]2O)C[C@@H]2O[C@](O)(C[C@@H](O)C[C@H]3O[C@@H]3/C=C/C(=O)O1)C[C@H](O)[C@H]2C(=O)O` [Natamycin], the “nuclear count per well” value is reported as 0.636.
In the case of `CCN(CC)CCNC(=O)c1ccc(N)cc1` [Procainamide], the “nuclear count per well” value is reported as -0.0146.
For `CCCCCCCCCCCCCCCCOCC(CO)OC(C)=O` (centres undefined) [1-Hexadecyl-2-O-acetyl-glycerol], the “nuclear count per well” value was 0.253.
`CC/C=C\C/C=C\C/C=C\CCCCCCCC(=O)O` [Linolenic acid (18:3 n-3)] was tested, and the “nuclear count per well” value was -0.431.
With `O=c1[nH]c(=O)n([C@@H]2O[C@H](CO)[C@@H](O)[C@@H]2F)cc1I` [Fialuridine] the “nuclear count per well” value was -0.598.
In the case of `CN(C)C[C@H](O)Cn1c2ccc(Br)cc2c2cc(Br)ccc21` (racemic) [Wiskostatin], the “nuclear count per well” value is reported as -0.063.
For `CC#C[C@]1(O)CC[C@H]2[C@@H]3CCC4=CC(=O)CCC4=C3[C@@H](c3ccc(N(C)C)cc3)C[C@@]21C` [Mifepristone], the “nuclear count per well” value was -0.723.
In the case of `COc1ccc2cccc(CCNC(C)=O)c2c1` [Agomelatine], the “nuclear count per well” value is reported as -0.949.
For `COc1ccc2cc([C@H](C)C(=O)O)ccc2c1` [Naproxen], the “nuclear count per well” value was 0.253.
For `Cc1ccccc1C(OCCN(C)C)c1ccccc1` (centres undefined) [Orphenadrine Citrate], the “nuclear count per well” value was -1.31.
With `Cc1oncc1C(=O)Nc1ccc(C(F)(F)F)cc1` [Leflunomide] the “nuclear count per well” value was 0.618.
For `CC(C)(Oc1ccc(C2CC2(Cl)Cl)cc1)C(=O)O` (centres undefined) [Ciprofibrate], the “nuclear count per well” value was -0.743.
In the case of `NCCNCCNCCN` [Trientine Dihydrochloride], the “nuclear count per well” value is reported as -0.593.
